From PubChem
Only some compounds are listed: those with a hit (about 2.9% of all), similar ones and a draw of the others.
PLC-beta3 inh – PLC-beta3 (human) inhibition, primary screen; Q01970; Purified PLC-beta3, fluorogenic substrate, fluorescence; inhibition, % at 12.2 µM; hit rate 0.18% among 370,000; AID 720704; in the data active = inhibition above about 11%;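 also: 0% = median of compound wells on plate and 100% = full blocker control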
Target sequence (Q01970 whole entry, looked up): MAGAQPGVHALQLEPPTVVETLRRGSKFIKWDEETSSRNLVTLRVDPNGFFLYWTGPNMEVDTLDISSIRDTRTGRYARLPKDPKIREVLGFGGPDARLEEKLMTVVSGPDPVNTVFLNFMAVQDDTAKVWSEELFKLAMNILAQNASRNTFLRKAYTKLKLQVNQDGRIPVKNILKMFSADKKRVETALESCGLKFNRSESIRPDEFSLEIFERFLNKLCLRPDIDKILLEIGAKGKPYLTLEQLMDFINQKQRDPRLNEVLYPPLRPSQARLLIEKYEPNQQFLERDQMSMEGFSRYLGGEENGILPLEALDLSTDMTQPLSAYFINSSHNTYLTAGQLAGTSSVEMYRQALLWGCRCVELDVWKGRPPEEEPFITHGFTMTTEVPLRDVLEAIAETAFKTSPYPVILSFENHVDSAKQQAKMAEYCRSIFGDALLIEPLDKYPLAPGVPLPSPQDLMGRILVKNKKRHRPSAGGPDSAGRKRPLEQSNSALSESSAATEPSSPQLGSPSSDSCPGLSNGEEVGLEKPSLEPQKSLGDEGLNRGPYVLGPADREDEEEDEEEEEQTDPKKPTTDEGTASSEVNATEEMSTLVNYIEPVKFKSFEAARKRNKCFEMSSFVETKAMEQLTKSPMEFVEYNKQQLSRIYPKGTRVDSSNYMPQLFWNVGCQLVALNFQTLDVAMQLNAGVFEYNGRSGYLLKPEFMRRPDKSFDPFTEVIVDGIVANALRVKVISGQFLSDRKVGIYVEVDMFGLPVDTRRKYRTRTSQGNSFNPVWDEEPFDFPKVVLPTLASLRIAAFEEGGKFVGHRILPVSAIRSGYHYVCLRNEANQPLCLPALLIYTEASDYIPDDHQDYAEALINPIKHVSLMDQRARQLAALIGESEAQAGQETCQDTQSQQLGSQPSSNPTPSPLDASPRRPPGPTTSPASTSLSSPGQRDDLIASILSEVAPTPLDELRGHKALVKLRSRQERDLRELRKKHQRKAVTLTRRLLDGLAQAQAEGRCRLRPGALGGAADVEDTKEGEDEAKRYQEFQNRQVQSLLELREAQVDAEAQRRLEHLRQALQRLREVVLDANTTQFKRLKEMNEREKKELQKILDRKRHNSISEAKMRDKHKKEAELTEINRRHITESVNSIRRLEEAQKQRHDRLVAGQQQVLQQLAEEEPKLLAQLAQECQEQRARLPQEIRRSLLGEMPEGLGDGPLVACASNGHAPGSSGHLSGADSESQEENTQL
ADAM17 inh – inhibitors of human ADAM17; inhibition, % at 6.95 µM; hit rate 0.83% among 370,000; P78536; AID 720648; recombinant ADAM17, EDANS/DABCYL FRET peptide cleavage;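 active = inhibition above the mean of compounds lying between control limits plus 3 SD, set per campaign, cut at about 8.5% in these data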;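 also: 0% = DMSO-only wells as the low control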
proKLK7 act – activators of human kallikrein-7 zymogen; P49862; purified proKLK7, EDANS-DABCYL substrate fluorescence; 100% is mature enzyme control, 0% vehicle; activation, % at 7 µM; hit rate 0.9% among 370,000; AID 652039;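 active = activation above the mean of all tested compounds plus 3 SD, computed per campaign excluding outliers beyond control limits, cut at about 13% in these data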
PLCg1 inh – PLC-gamma1 (human) inhibition, primary screen; P19174; purified PLC-gamma1, fluorogenic substrate, fluorescence; inhibition, % at 12.2 µM; hit rate 0.84% among 370,000; in the data active = inhibition above about 9.5%
ADAM10 inh – inhibits human ADAM10; AID 720582; O14672; recombinant ADAM10, EDANS/DABCYL FRET peptide cleavage, 3 h; hit rate 0.62% among 370,000; inhibition, % at 7 µM;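 active = inhibition above a per-campaign cutoff equal to the mean of compounds falling between control-based bounds plus 3 SD, cut at about 20% in these data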;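 also: 0% = DMSO wells while the 100% control is not disclosed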
ADAM10 confirm – confirmation of inhibitors of human ADAM10; ADAM10 QFRET peptide cleavage, EDANS fluorescence; shares compounds with ADAM10 inh; inhibition, % at 6.95 µM; hit rate 1% among 2,100; AID 743208;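 active = inhibition above about 20% chosen separately for each screening run, limit read from the data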;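 also: 0% = DMSO wells and 100% = marimastat wells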
ADAM17 counter – counter-screen for ADAM10 exosite inhibitors: inhibitors of human ADAM17; hit rate 0.5% among 2,100; ADAM17 QFRET peptide cleavage, EDANS fluorescence; shares compounds with ADAM10 inh; inhibition, % at 6.95 µM;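 active = mean triplicate inhibition above the solvent-only control wells' mean plus 3 SD, cut at about 12% in these data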;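 also: 0% = DMSO wells and 100% = marimastat wells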
* hit, by the source's call; i = inactive; . = no result shown.

SMILES | PLC-beta3 inh | ADAM17 inh | proKLK7 act | PLCg1 inh | ADAM10 inh | ADAM10 confirm | ADAM17 counter
O=C(Cc1cccc2ccccc12)Nc1cc(Cl)ccc1C(=O)O | -4.4 | 4.3 | 0.3 | 5.2 | 22.9* | 1.4 | 0.5
CN(CC(=O)NCc1ccc(F)cc1)CC(=O)Nc1ccc(Cl)c(C(F)(F)F)c1 | -6.3 | 4.6 | 0.0 | 2.9 | 22.8* | 0.1 | 0.4
CCN(c1ccccc1)S(=O)(=O)c1ccc(Cl)c(NC(=O)CSc2ncn[nH]2)c1 | 1.9 | 2.0 | -0.8 | 2.1 | 22.7* | 3.0 | 3.1
CN1c2ccccc2-c2nc3ccccc3n2C1c1ccncc1 (stereo not given) | -76.5 | -53.0 | 1.0 | -59.8 | -138.8 | . | .
CC(C)C1C(=O)N(Cc2cn(CCC3OCCO3)nn2)CCS(=O)(=O)N1Cc1ccc(-c2ccccc2Cl)cc1 (stereo not given) | 3.1 | 6.3 | 0.0 | -1.8 | 4.3 | . | .
N#CC1(NC(=O)CSc2nc3ccc([N+](=O)[O-])cc3s2)CCCCC1 | -10.3 | -8.7 | 0.2 | 0.3 | 0.6 | . | .
CCNS(=O)(=O)c1ccc(CCC(=O)Nc2cc(Cl)ccc2Oc2ccccc2)cc1 | -13.6 | 5.8 | -0.5 | -4.0 | 20.8* | 4.0 | 1.6
CC(C)C[C@H]1CN([C@@H](CC(C)C)CN2CCCC2CN2C(=S)NC[C@@H]2Cc2ccc(O)cc2)C(=S)N1CC1CCCCCC1 (stereo not given in full) | -3.4 | -3.3 | -0.7 | -0.3 | -23.5 | . | .
CN1C(=O)Cc2cc(S(=O)(=O)N3CCN(c4ccc(Cl)cc4)CC3)ccc21 | -5.0 | 7.9 | 0.3 | 7.1 | 21.0* | -0.7 | -0.1
O=C(Cn1cc(C(=O)c2ccco2)c2ccccc21)NCc1ccco1 | -7.9 | -0.4 | 0.4 | -3.8 | -0.7 | . | .
O=C(COC(=O)c1ccc(Cl)c(Cl)c1)Nc1cccnc1Cl | -0.4 | -2.0 | 0.0 | -0.7 | 2.6 | . | .
CCCCn1c(NCc2cc(C)ccc2O)nc2ccccc21 | 7.8 | 6.3 | 0.6 | 7.0 | 23.1* | 2.8 | 0.7
Cc1ccc(NC(=O)CN(C)C(=O)C(C)N2CCN(Cc3ccccc3C)CC2)cc1 (stereo not given) | -4.2 | 0.8 | 0.8 | -2.2 | -4.8 | . | .
COc1ccc(/C=C/C(=O)O)cc1S(=O)(=O)N1CCc2ccccc2C1 | -1.2 | -3.3 | 0.9 | 3.9 | -6.1 | . | .
O=C(C1CCN(S(=O)(=O)c2cnc[nH]2)CC1)N1CCN(c2ccc([N+](=O)[O-])cc2)CC1 | -0.5 | 1.6 | -0.5 | 0.8 | 44.9* | -0.7 | -0.1
Cc1cnn(CCC(=O)NNC(=S)Nc2ccc(F)cc2)c1 | 1.0 | 7.1 | 0.0 | 3.9 | 20.1* | 1.2 | 1.7
O=C(N/N=C/c1ccc(F)cc1)c1ccccc1 | 2.1 | 1.1 | -0.7 | -0.7 | 1.8 | . | .
C[C@H]1CN([C@@H](C)CO)C(=O)Cc2cc(NC(=O)CCC(F)(F)F)ccc2O[C@H]1CN(C)Cc1ccc(-c2ccccc2)cc1 | 4.2 | 7.6 | 0.3 | 3.4 | 28.7* | 6.6 | 2.3
O=S(=O)(Cc1ccccc1)N1CCN(c2ccccc2)CC1 | 0.5 | 0.3 | 0.3 | 1.6 | 0.9 | . | .
O=C(CSc1nnnn1C1CC1)N1CCN(Cc2ccccc2F)CC1 | -4.1 | -4.5 | -0.8 | 1.0 | -12.7 | . | .
CC1CCCN(S(=O)(=O)c2ccc(NC(=O)CN3C(=O)NC(C)(c4ccccc4)C3=O)cc2)C1 (stereo not given) | -8.9 | 5.0 | 0.2 | 4.2 | 20.2* | 3.6 | 0.5
CN(C)C(=O)CN1c2cccc3cccc(c23)S1(=O)=O | -294.4 | -85.3 | 7.2 | -239.8 | -206.5 | . | .
COc1ccccc1/C=C1\SC(=S)N(CCC(=O)Nc2cccc(O)c2)C1=O | -8.1 | 8.3 | -0.3 | 2.4 | 22.8* | 2.4 | 1.2
CN(C)c1nc(N(C)C)n(Cc2c(Cl)cccc2Cl)n1 | 0.5 | -0.9 | -0.4 | -2.5 | -2.1 | . | .
O=C(COc1ccccc1Cl)N1CCCC1 | 1.1 | -1.6 | -0.3 | 1.1 | 2.7 | . | .
SMILES | PLC-beta3 inh | ADAM17 inh | proKLK7 act | PLCg1 inh | ADAM10 inh | ADAM10 confirm | ADAM17 counter
CC1(C)CC(=O)N(CC(=O)N2CCN(Cc3ccc4c(c3)OCO4)CC2)c2ccccc2S1(=O)=O | -0.7 | -2.6 | 0.6 | -0.1 | -1.2 | . | .
S=c1[nH]nc(CSc2nc3ccccc3s2)o1 | -4.5 | 6.2 | 0.0 | -3.1 | 25.2* | -2.8 | -0.2
CCc1ccc2c(CN3CCN(S(=O)(=O)c4cccs4)CC3)cc(=O)oc2c1 | 9.6 | 5.5 | -0.6 | 8.1 | 20.7* | 2.8 | 0.2
N#C/C(=N\Nc1cccc(Cl)c1)C(=O)c1ccccc1 | -0.3 | 8.1 | -0.5 | 2.8 | 20.4* | -1.0 | -0.8
CCOc1ccc(NC(=O)C2CCN(S(=O)(=O)c3c(C)n[nH]c3C)CC2)cc1 | 1.6 | -2.1 | 0.6 | 3.8 | -0.2 | . | .
CCc1cc2c(COC(=O)c3c(C)noc3C)cc(=O)oc2cc1O | i | -84.4 | 1.3 | -360.2 | -264.6 | . | .
CSc1ccc(S(=O)(=O)NCc2ccc(Cl)cc2Cl)cc1 | 0.4 | 2.2 | 0.4 | 1.9 | 20.4* | 2.1 | 0.3
COc1cc(OC)nc(Nc2nc(C(N)COCc3ccccc3)cs2)n1 (stereo not given) | -1.1 | -4.1 | 0.0 | 2.0 | -16.4 | . | .
Cc1ccc(F)c([C@H]2[C@H]3C=CC[C@@H](C)[C@@H]3C(=O)N2Cc2ccccc2)c1 | -0.8 | 0.9 | 0.6 | -0.1 | 14.7 | . | .
O=C(COC(=O)CCc1nc2ccccc2s1)Nc1ccc(Cl)cn1 | -5.2 | -2.4 | -0.5 | -5.7 | 23.8* | 1.3 | 0.2
O=C(CSc1nc(=O)n2ccccc2n1)NCc1ccc(F)cc1 | -0.6 | -6.2 | 0.8 | -4.9 | -31.4 | . | .
Cc1cccc(NC(=O)C2CCCC2)c1 | 0.1 | -5.7 | 0.5 | 0.1 | -12.5 | . | .
COc1ccc(S(=O)(=O)NC(=O)C2(C)CCN2C(=O)Cc2ccccc2Cl)cc1 (stereo not given) | -0.4 | -1.2 | 0.5 | 0.2 | 85.8* | -0.3 | -0.1
Nc1ccc(S(=O)(=O)N2CCCc3ccccc32)cc1 | 6.9 | 4.4 | -0.1 | 4.8 | 23.6* | 0.4 | -0.4
O=C(NCc1cccnc1)Nc1ccc2c(c1)OCO2 | -0.3 | -0.9 | 0.2 | -2.5 | -2.3 | . | .
